Bioassay records deposited in PubChem BioAssay by National Center for Advancing Translational Sciences (NCATS).
Most compounds without a hit are left out; they make up all but 7.7% or so of the library.
TbPYK inhibitor: qHTS of Trypanosoma Brucei Inhibitors; pyruvate kinase (Trypanosoma brucei), Q57TT1; TbPYK enzyme, Kinase-Glo Plus ATP luminescence, 45 min; Potency, µM (highest dose often 76.8 µM), for inactives: at the top dose activity, negative = inhibition, hits mostly inhibitors; actives 0.12% (n = 410,000); AID 624173, 2012; note: potency is the fitted concentration of half-maximal effect; nearly all actives have a fitted effect of over 50% in size
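T. brucei PYK with substrate was exposed to pin-transferred compounds across a concentration series, then started with 130 uM ADP (final). After 45 min at room temperature, Kinase-Glo Plus luminescence was read, normalized and curve-fitted.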
RE007 growth inh: qHTS Assay for Inhibitors of the HIV-1 protein Vpr | S. pombe RE007 Vpr strain, BacTiter-Glo ATP luminescence, 24 h | Potency, µM (series often up to 92.2 µM), without a hit: at the highest dose activity change, negative = less growth, actives largely listed as inhibitors | actives 0.21% (n = 360,000); active = well fitted falling curve with a large enough effect; inconclusive = small, poorly fitted or top-dose-only effect; inactive = no such curve, though single readings can be large or run the other way; note: potency is the fitted concentration of half-maximal effect; nearly all actives have a fitted effect of over 50% in size
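Fission yeast RE007 carrying one integrated HIV-1 vpr copy, seeded at OD 0.01 in PMG+AL medium with 23 nL pinned compound. Grown 24 h at 30 degrees; viability read by BacTiter-Glo luminescence after 5 min.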
HCMV inh: qHTS Assay for inhibitors of the human cytomegalovirus (HCMV); HFF cells, HCMV-luciferase reporter, 72 h; active compounds read low; activity change, negative = inhibition, % at 57.5 µM; actives 4.5% (n = 410,000); in the data active = activity change below about -60%; inconclusive = no clear call, values can overlap the other calls; inactive = above about -39%
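HFF cells seeded 16 h at 37C, treated with compounds, infected with luciferase-reporter HCMV at MOI 1 PFU/cell; luciferase read at 72 h post infection, normalized to buffer-only and Salinomycin controls.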
Sm TGR inh: qHTS Assay for the Inhibitors of Schistosoma Mansoni Peroxiredoxins; actives 3% (n = 360,000); Schistosoma mansoni thioredoxin glutathione reductase (TGR), Q962Y6; Potency, µM (highest dose often 114 µM), without a hit: at the top dose activity change, negative = inhibition, hits mostly inhibitors; AID 485364, 2010; purified TGR, DTNB reduction, TNB absorbance 405 nm; note: potency is the fitted concentration of half-maximal effect; nearly all actives have a fitted effect of over 60% in size
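First, TGR (20 nM dispensed) and NADPH were mixed with compound. Second, a 15 min room-temperature incubation followed. Third, further NADPH and then DTNB were added to start the reaction. Finally, TNB absorbance was monitored kinetically.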
FBPA Giardia inh: qHTS Assay for Inhibitors of Fructose-1,6-bisphosphate Aldolase from Giardia Lamblia. A8B2U2. purified Giardia FBPA. Potency, µM (highest dose often 59.6 µM), without a hit: top-dose activity, negative = inhibition, hits mostly inhibitors. actives 0.71% (n = 290,000). AID 2451, 2010; note: potency is the fitted concentration of half-maximal effect; nearly all actives have a fitted effect of over 55% in size
Target sequence (A8B2U2 whole entry, looked up): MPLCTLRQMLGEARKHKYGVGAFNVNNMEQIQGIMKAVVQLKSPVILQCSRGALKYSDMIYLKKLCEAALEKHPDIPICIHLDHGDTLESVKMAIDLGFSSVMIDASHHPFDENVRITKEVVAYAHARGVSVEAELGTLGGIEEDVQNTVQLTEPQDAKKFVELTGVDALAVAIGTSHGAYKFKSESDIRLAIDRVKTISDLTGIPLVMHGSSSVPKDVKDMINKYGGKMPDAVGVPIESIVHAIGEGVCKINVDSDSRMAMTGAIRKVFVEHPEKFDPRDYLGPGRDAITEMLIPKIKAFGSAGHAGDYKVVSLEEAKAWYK
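Giardia FBPA (40 nM reagent) was preincubated 10 min at RT with compound (up to 57.5 uM final), then substrate plus GAPDH/TPI/NAD/arsenate coupling system with diaphorase/resazurin was added; resorufin fluorescence (525/598 nm) was read after 20 min.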
FMDV antiviral: High Throughput Screening for Foot and Mouth Disease Virus Antivirals | FMDV antiviral cell-based qHTS | Potency, µM (top dose mostly 57.9 µM), for inactives: at the highest dose activity change, negative = inhibition, usual class: inhibitors | actives 1.2% (n = 410,000) | AID 1159524, 2015; calls by dose curve; tested in HEK293T cells; note: read-out not given here; potency is the fitted concentration of half-maximal effect; nearly all actives have a fitted effect of over 45% in size
The depositor's hits bear a star; ? = inconclusive; / = no result shown; + = active, no number; [ ] = another dose, or the depositor's remark. Unless noted, calls come from the whole dose curve; as a rule, active = well fitted curve in the direction sought with a large enough effect; inconclusive = small, poorly fitted or top-dose-only effect, or another doubt; inactive = no such curve, though single readings can be large; an effect the other way counts as inactive or inconclusive. % is set by controls: 0 for no effect and ±100 for the full control effect.

SMILES | TbPYK inhibitor | RE007 growth inh | HCMV inh | Sm TGR inh | FBPA Giardia inh | FMDV antiviral
CN(c1ccc(-c2csc(NC(=O)C3CC(=O)N(Cc4ccco4)C3)n2)cc1)S(C)(=O)=O (stereo unspecified) | -2% | 9% | 24 | -26% | / | 22µM*
C/C(=N\NC(=O)COc1ccc(C(C)(C)C)cc1)c1ccc(-n2ccnc2)cc1 | -12% | -4% | 48 | -1% | 2% | ?
COc1ccc2[nH]cc(CCNc3ncncc3-c3ccccc3OC)c2c1 | / | / | / | / | -11% | -7%
Cc1ccc(C(=O)CSc2nc(C)cc(=O)[nH]2)cc1 | 0% | -2% | 15 | 1% | / | 10%
Cc1cccc2cc(CN(C(=O)c3ccc(-c4ccc(F)cc4)cc3)C3CC3)c(N3CCC(O)CC3)nc12 | / | / | / | / | / | -19%
Cc1cc(C)cc(NC(=O)C2CCC(CNS(=O)(=O)c3ccc4c(c3)C(C)(C)C(=O)N4C)CC2)c1 (stereo unspecified) | 1% | / | -34 | -5% | / | -28%
COc1ccc(N2CCN(C3CCCN(S(=O)(=O)c4ccc(C)cc4C)C3)CC2)cc1 (stereo unspecified) | -6% | -9% | -73* | 20% | / | 22%
c1ccc(-c2onc(-c3ccco3)c2-c2ccc3c(c2)OCO3)cc1 | 4% | 14% | 14 | 50µM* | -8% | -18%
CCc1nnc(NS(=O)(=O)c2ccc(NC(=S)NC(=O)c3ccccc3)cc2)s1 | -9% | -9% | -19 | 40µM* | 14% | 20%
CCc1[nH]nc2c1C(Cc1ccccc1)C(C#N)=C(N)O2 (stereo unspecified) | 1% | 8% | 40 | ? | -1% | 0%
Cc1ccc(CN2CCN(C(=O)C3CCCO3)CC2)cc1 (stereo unspecified) | 2% | 5% | 4 | -14% | 0% | 13%
O=c1c(Cl)c(NCc2ccccc2)cnn1C12CC3CC(CC(C3)C1)C2 | 1% | 0% | -61* | 0% | 1% | 38%
COC(=O)CS(=O)(=O)c1nnc([C@H](Cc2ccccc2)NC(=O)OC(C)(C)C)o1 | -21% | -22% | 79 | 1.4µM* | 3% | 32µM*
Cn1cc(S(=O)(=O)N2CCOCC2)cc1C(=O)NCCc1ccccc1 | -6% | 8% | / | 89µM* | 2% | 7%
CC(=O)Nc1c(Br)cc2c(c1Br)C(=O)c1ccccc1-2 | 0% | 11% | 26 | / | / | -7%
CN1CCN(CCCNC(=O)Cn2c(-c3cccs3)cc3cc(Cl)ccc32)CC1 | -2% | / | -69* | -17% | / | -13%
COc1cccc(NC(=O)/C=C/c2ccco2)c1 | -16% | ? | 16 | 10µM* | -23% | 38%
CCOc1ccccc1Nc1nc2ccccc2c2nncn12 | -2% | / | 6 | 6% | / | -17%
CN1C(=O)C(n2cccc2)c2ccccc21 (stereo unspecified) | / | / | 0 | / | / | /
Fc1ccccc1CNc1ccc(Cl)cc1 | 2% | 1% | -27 | 8% | 1% | 44%
Cc1ccc(-c2nc(CNC(=O)Nc3ccccc3)c(C)o2)cc1 | 1% | / | -14 | 2% | / | 1%
COC(=O)[C@@H]1CCCN1Cc1ccc2c(c1)CN(Cc1cccc(Cl)c1)CCO2 | / | / | / | / | / | -4%
CC(C)c1ccc(C(=O)NC(=S)NCc2cccnc2)cc1 | -11% | -7% | -74* | ? | 0% | -27%
CC(c1ccc(F)cc1)n1c(-c2cccs2)n[nH]c1=S (stereo unspecified) | 7.1µM* | -3% | -33 | / | -7% | -14%
O=C1CN(C(=O)COC(=O)c2ccc(Br)o2)c2ccccc2N1 | 2% | 18% | -102* | / | / | -3%
SMILES | TbPYK inhibitor | RE007 growth inh | HCMV inh | Sm TGR inh | FBPA Giardia inh | FMDV antiviral
COC(=O)C/C=C/[C@@H](C)[C@H](NC(=O)OCC(Cl)(Cl)Cl)c1cccc(OC)c1 | / | / | / | / | 0% | /
CCOC(=O)CCN1C(=O)[C@H]2[C@@H]3[C@H](O)[C@H](O)CC(=O)[C@H]3CC[C@H]2C1=O | / | / | / | / | -2%[12.9 µM] | /
CCOc1ccccc1CNC(=O)C1CCCN(c2nnc(C)c3c(C)n(-c4ccccc4)nc23)C1 (stereo unspecified) | -16% | -14% | -107* | -1% | 3% | 5%
COc1ccc(NC(=O)c2cccc(S(=O)(=O)N3CCCCCC3)c2)cc1 | 4% | 7% | -88* | 1% | 15% | -2%
O=[N+]([O-])c1ccc(C2Oc3ccccc3C3CC(c4ccccc4)=NN32)s1 (stereo unspecified) | / | / | / | 40µM* | -26% | /
CCNc1ncc2nc(-c3cn(C)c4ccccc34)c(=O)n(-c3ccccc3)c2n1 | / | / | / | / | -7% | 8%
COc1ccc(NC(=O)CN2CCN(S(=O)(=O)c3ccc(Cl)cc3)CC2)cc1Cl | -1% | 3% | 47 | 5% | -3% | -22%
CCCn1c(=O)c2c(nc3n2CCN3Cc2ccco2)n(C)c1=O | -1% | 2% | 21 | 0% | 8% | -21%
Cc1ccc(C2C(C(=O)c3cccs3)=C(O)C(=O)N2CCN2CCOCC2)o1 (stereo unspecified) | 0% | 2% | 29 | 20µM* | ? | 50%
COC(=O)C1CCN(Cc2ccc3c(c2)CN(C(=O)c2cc(C)nc(C)n2)CCO3)CC1 | / | / | / | / | / | 5%
O=C(CSC1=NCCN1)NC(c1ccccc1)c1ccccc1 | -10% | 2% | 40 | 16% | -12% | 32µM*
O=C(O)/C=C/C(=O)Nc1cccc2c1-c1ccccc1C2=O | 2% | -2% | -11 | / | / | 1%
Cc1ccc(S(=O)(=O)Cc2ccc(C(=O)N3CCN(c4cccc(Cl)c4)CC3)o2)cc1 | 2% | / | ? | -4% | / | -15%
Cc1ccc2nc(/C(C#N)=C\c3ccc(N4CCCCC4)c([N+](=O)[O-])c3)[nH]c2c1 | 2% | 19% | -62* | 6% | -13% | /
CCCC(CCC)C(N)=O | -10% | / | / | / | / | /
CSCCC(NS(=O)(=O)c1ccc(C)c(C(=O)O)c1)C(=O)O (stereo unspecified) | -7% | 6% | -64* | -5% | 12% | 0%
COC(=O)CSc1nc2sc3c(c2c(=O)n1-c1ccccc1C)CC(C)(C)OC3 | 6% | / | 10 | -1% | / | -7%
Cc1cccc(NC(=O)/C(C#N)=C/c2ccccc2O)n1 | 4% | -4% | 9 | 89µM* | 3% | 9%
Cc1cc(C)c(S(=O)(=O)Nc2cc(-c3cn4ccccc4n3)ccc2C)cc1C | 1% | / | -16 | ? | / | -17%
NS(=O)(=O)c1ccc(Nc2nc(-c3ccc(O)cc3O)cs2)cc1 | -1% | -1% | -91* | 4% | -21% | ?
